# According to article PMC12431657, “Discovery and mechanistic insights of dibenzoylmethane as a broad spectrum inhibitor of coronavirus” (PLOS Pathogens, 2025):
# Where a name gives a salt, the structure may show the parent alone. Read-outs that look alike come from different tables or passages of the source. About 95 (3%) of roughly 3,300 compounds showed an effect of 50% or more. The sample holds strong results, similar compounds and a random draw of the others, so the mix is not that of the screen.
# System: HCoV-229E
# Design: species or system Huh-7; HTS, protection from HCoV-229E induced cell death, luminescent cell viability (CellCounting-Lite 2.0), inhibition rate
# Details: 24 h post infection, 1 h compound pre-incubation, 10 µM, inhibitor
SMILES,229E Inhibition rate [%],"229E Inhibition rate (229E Inhibition rate, 24 h) [%]"
C=C(CC[C@@H](C(=O)O)[C@H]1[C@H](O)C[C@@]2(C)C3=CC[C@H]4C(C)(C)[C@@H](O)CC[C@]4(C)C3=CC[C@]12C)C(C)C [Dehydrotumulosic acid],8.5,–
C/C(=C\CC[C@@H](C)[C@H]1CC[C@@]2(C)C3=CC[C@H]4C(C)(C)[C@@H](O)CC[C@]4(C)C3=CC[C@]12C)CO [Ganoderol B],7.7,–
CC1(C)O[C@H]2CC(=O)OC[C@]23[C@H]2CC[C@@]4(C)[C@H](c5ccoc5)OC(=O)[C@H]5O[C@]54[C@]2(C)[C@@H](O)C(=O)[C@@H]13 [Rutaevin],0,–
"COc1ccc(OC)cc1 [1,4-Dimethoxybenzene]",21,–
"COc1cc(OC)cc(OC)c1 [1,3,5-Trimethoxybenzene]",55.2,–
"COc1cc(O)cc(OC)c1 [3,5-Dimethoxyphenol]",32.7,–
O=C1N[C@@H](Cc2ccccc2)C(=O)N2CCC[C@@H]12 [Cyclo(L-Phe-L-Pro)],11.1,–
CCCCCCCCCCCCCCCc1cc(O)cc(O)c1 [5-Pentadecylresorcinol],51.7,–
CCCCCCCCCCCC1=C(O)C(=O)C=C(O)C1=O [Embelin],12.3,–
Oc1ccc(CCc2cc(O)cc(O)c2)cc1 [Dihydroresveratrol],10.7,–
O=c1c(O)c(-c2ccc(O)cc2)oc2c(O)c(O)cc(O)c12 [Herbacetin],0,–
O=C1CCC[C@@H]2[C@H]3CCCN4CCC[C@@H](CN12)[C@H]34 [Allomatrine],8.4,–
COC[C@@H]1Cc2cc(OC)c3c(c2[C@H](c2ccc(OC)c(OC)c2)[C@H]1COC)OCO3 [Hypophyllanthin],24.8,–
C=C1C(=O)O[C@H]2C[C@@H](C)[C@@H]3CCC(=O)[C@@]3(C)[C@@H](OC(C)=O)[C@H]12 [Ergolide],57.9,–
C=C1C(=O)O[C@H]2C[C@@H](C)[C@@H]3[C@@H](OC(C)=O)C[C@H](O)[C@@]3(C)[C@@H](OC(C)=O)[C@H]12 [Britannin],3,–
C=C1C(=O)O[C@H]2C[C@@H](C)[C@@H]3C=CC(=O)[C@@]3(C)[C@@H](OC(C)=O)[C@H]12 [Bigelovin],4.5,–
CC1(C)O[C@H]2CC(=O)OC[C@@]23[C@H]1CC(=O)[C@@]1(C)C2=CC(=O)O[C@@H](c4ccoc4)[C@]2(C)CC[C@@H]13 [Deoxylimonin],9.8,–
CC(=O)O[C@@]12CO[C@@H]1C[C@@H](O)[C@@]1(C)C(=O)[C@H](O)C3=C(C)[C@@H](OC(=O)[C@H](O)[C@@H](NC(=O)c4ccccc4)c4ccccc4)C[C@@](O)([C@@H](OC(=O)c4ccccc4)[C@H]21)C3(C)C [7-Epi 10-desacetyl paclitaxel],21.4,–
O=C(N[C@H](COC(=O)[C@H](Cc1ccccc1)NC(=O)c1ccccc1)Cc1ccccc1)c1ccccc1 [Asperphenamate],18,–
CCCCC/C=C\C/C=C\CCCCCCCC(=O)NCc1ccccc1 [N-Benzyllinoleamide],24.5,–

SMILES,229E Inhibition rate [%],"229E Inhibition rate (229E Inhibition rate, 24 h) [%]"
CCCCCCCCCCC/C=C\CCCCC(=O)O [Petroselinic acid],0,–
CCCCCC/C=C\CCCC(=O)O [cis-5-Dodecenoic acid],63.5,–
CCCCCCCC/C=C\CCCCCCCC(=O)O [Oleic acid],–,9.2
CCCCCCCC/C=C\CCCCCCCC(=O)NCc1ccccc1 [N-Benzyloleamide],52.8,–
CCCCCCCCCCCCCCCCCC(=O)NCc1ccccc1 [N-Benzyloctadecanamide],46.3,–
Nc1nc(=O)n([C@H]2C[C@H](O)[C@@H](CO)O2)cc1CO [5-Hydroxymethyl-2’-deoxycytidine],0,–
OC[C@H]1OC(O)[C@H](O)[C@H](O)[C@@H]1O (stereo partly drawn) [D-Allose],0,–
C=C(C)[C@@H]1CC[C@]2(COC(C)=O)CC[C@]3(C)[C@H](CC[C@@H]4[C@@]5(C)CC[C@H](OC(C)=O)C(C)(C)[C@@H]5CC[C@]43C)[C@@H]12 [Betulin diacetate],4.9,–
O=c1ccc2cc3ccoc3c(O)c2o1 [Xanthotoxol],35.1,–
"CC(C)=CC[C@H](OC(=O)C=C(C)C)C1=CC(=O)c2c(O)ccc(O)c2C1=O [β,β-Dimethylacrylalkannin]",17.4,–
CC(=O)O[C@@H](CC=C(C)C)C1=CC(=O)c2c(O)ccc(O)c2C1=O [Acetylalkannin],10.1,–
"CC(C)=CC[C@@H](OC(=O)C=C(C)C)C1=CC(=O)c2c(O)ccc(O)c2C1=O [β,β-Dimethylacrylshikonin]",50.2,–
C[n+]1cccc(C(=O)[O-])c1 [Trigonelline],–,7.5
O=c1cc(-c2ccccc2)oc2cc(O[C@@H]3O[C@H](CO)[C@@H](O)[C@H](O)[C@H]3O)c(O)c(O)c12 [Oroxin A],34.7,–
O=C(O)c1ccc[nH]1 [Pyrrole-2-carboxylic acid],6.8,–
CC(=O)c1ccc[nH]1 [2-Acetylpyrrole],51.6,–
CC(=O)c1ccccc1 [Acetophenone],31.9,–
CCCCCCCCC1=C(CCCCCCCC(=O)O)C1 [Sterculic acid],20,–
CC(=O)NCCCCN [N-Acetylputrescine hydrochloride],17.4,–
CC(=O)NCCCCNCCCN [N8-Acetylspermidine dihydrochloride],37.4,–

SMILES,229E Inhibition rate [%],"229E Inhibition rate (229E Inhibition rate, 24 h) [%]"
CC(=O)NCCCCCN [N-(5-Aminopentyl)acetamide],61.9,–
C[C@@]1(C(=O)O)CC[C@]2(C)CC[C@]3(C)C4=CC(=O)c5c(cc(O)c(O)c5C=O)[C@]4(C)CC[C@@]3(C)[C@@H]2C1 [Demethylzeylasteral],6.3,–
CCCCCCC/C=C/C(=O)CCc1ccc(O)c(OC)c1 [[8]-Shogaol],39.3,–
C/C=C1/CN2[C@H]3Cc4c([nH]c5ccccc45)[C@]2(O)C[C@@H]1[C@@]3(CO)C(=O)OC [16-Epivoacarpine],7.1,–
C/C=C1/CN2CCc3c([nH]c4ccccc34)[C@@H]2C[C@@H]1/C(=C/OC)C(=O)OC [Geissoschizine methyl ether],0,–
C/C=C1/CN2[C@@H]3C[C@@]45c6ccccc6N[C@]4(O3)[C@@H]2C[C@@H]1[C@H]5C(=O)OC [Picrinine],51.7,–
O=C(O)CNC(=O)/C=C/c1ccccc1 [Cinnamoylglycine],41.7,–
O=C(O)C[C@@](O)(C(=O)O)[C@H](O)C(=O)O [(-)-Hydroxycitric acid],12.3,–
CC(C)=C/C=C1\O[C@@H]2CC(C)=CC(=O)[C@@H]2[C@]1(C)O [Bisabolangelone],30,–
O=Cc1ccc(O)cc1 [p-Hydroxybenzaldehyde],10.9,–
CC(C)=CCC[C@](C)(O)[C@H]1CC[C@]2(C)[C@@H]1[C@H](O)C[C@@H]1[C@@]3(C)CC[C@H](O)C(C)(C)[C@@H]3[C@@H](O[C@@H]3O[C@H](CO)[C@@H](O)[C@H](O)[C@H]3O[C@@H]3O[C@@H](C)[C@H](O)[C@@H](O)[C@H]3O)C[C@]12C [Ginsenoside Rg2],54.2,–
CC(C)=CCC[C@](C)(O[C@@H]1O[C@H](CO)[C@@H](O)[C@H](O)[C@H]1O)[C@H]1CC[C@]2(C)[C@@H]1[C@H](O)C[C@@H]1[C@@]3(C)C[C@@H](O)[C@H](O[C@@H]4O[C@H](CO)[C@@H](O)[C@H](O)[C@H]4O[C@@H]4O[C@H](CO)[C@@H](O)[C@H](O)[C@H]4O)C(C)(C)[C@@H]3CC[C@]12C [Gypenoside XLVI],10.6,–
CC(C)=CCC[C@](C)(O)[C@H]1CC[C@]2(C)[C@@H]1[C@H](O)C[C@@H]1[C@@]3(C)CC[C@H](O)C(C)(C)[C@@H]3[C@@H](O[C@@H]3O[C@H](CO)[C@@H](O)[C@H](O)[C@H]3O[C@@H]3O[C@H](CO)[C@@H](O)[C@H](O)[C@H]3O)C[C@]12C [Ginsenoside Rf],28.3,–
CC(C)=CCC[C@@](C)(O)[C@H]1CC[C@]2(C)[C@@H]1[C@H](O)C[C@@H]1[C@@]3(C)CC[C@H](O)C(C)(C)[C@@H]3[C@@H](O[C@@H]3O[C@H](CO)[C@@H](O)[C@H](O)[C@H]3O[C@@H]3O[C@@H](C)[C@H](O)[C@@H](O)[C@H]3O)C[C@]12C [20(R)-Ginsenoside Rg2],5.2,–
CC(C)=CCC[C@@](C)(O)[C@H]1CC[C@]2(C)[C@@H]1[C@H](O)C[C@@H]1[C@@]3(C)C[C@@H](O)[C@H](O[C@@H]4O[C@H](CO)[C@@H](O)[C@H](O)[C@H]4O[C@@H]4O[C@H](CO)[C@@H](O)[C@H](O)[C@H]4O)C(C)(C)[C@@H]3CC[C@]12C [Gypenoside LI],0,–
CC(C)=CCC[C@](C)(O)[C@H]1CC[C@]2(C)[C@@H]1[C@H](O)C[C@@H]1[C@@]3(C)C[C@@H](O)[C@H](O[C@@H]4O[C@H](CO)[C@@H](O)[C@H](O)[C@H]4O[C@@H]4O[C@H](CO)[C@@H](O)[C@H](O)[C@H]4O)C(C)(C)[C@@H]3CC[C@]12C [Gypenoside L],61.5,–
COc1ccc([C@H]2OC[C@H]3[C@@H]2CO[C@H]3c2ccc(O[C@@H]3O[C@H](CO)[C@@H](O)[C@H](O)[C@H]3O)c(OC)c2)cc1OC [Phillyrin],0,–
COc1cc(C2Oc3cc([C@H]4Oc5cc(O)cc(O)c5C(=O)[C@@H]4O)ccc3OC2CO)ccc1O (stereo partly drawn) [Silybin],13,–
COc1cc(C2Oc3ccc([C@H]4Oc5cc(O)cc(O)c5C(=O)[C@@H]4O)cc3OC2CO)ccc1O (stereo partly drawn) [Isosilybin],0,–
COc1cc([C@@H]2[C@H]3CO[C@@]4(O)C(=O)[C@@H]2C=C([C@H]2Oc5cc(O)cc(O)c5C(=O)[C@@H]2O)[C@@H]34)ccc1O [Silydianin],51.4,–
